According to PMC3919609, “Deep sequencing of large library selections allows computational discovery of diverse sets of zinc fingers that bind common targets”:

What was measured:
Test in all cases: Zn; 100 nM beta-estradiol; yeast GFP reporter, 12 h induction, 3 biological replicates
Details in all cases: tags: estrogen receptor LBD - VP16 fusion (left out); vector residues GT and GS kept at the ends; dsDNA, one strand shown
[1] = molecular target: RA three-finger array, finger 2 TSYNLTR (synthetic construct (mouse Zif268 …, UniProt P08046 333-418, E352N;T354R;R355A;R377T;D379Y;H380N;T383R;D407A;E408N;R409L;K410V))
[2] = molecular target: RA three-finger array, finger 2 RADNLTE (synthetic construct (mouse Zif268 …, UniProt P08046 333-418, E352N;T354R;R355A;S378A;H380N;T383E;D407A;E408N;R409L;K410V))
[3] = molecular target: RA three-finger array, finger 2 RSDNLTR (synthetic construct (mouse Zif268 …, UniProt P08046 333-418, E352N;T354R;R355A;H380N;T383R;D407A;E408N;R409L;K410V))
[4] = molecular target: RA three-finger array, finger 2 QSGNLTE (synthetic construct (mouse Zif268 …, UniProt P08046 333-418, E352N;T354R;R355A;R377Q;D379G;H380N;T383E;D407A;E408N;R409L;K410V))
[5] = molecular target: RA three-finger array, finger 2 DSSNLRS (synthetic construct (mouse Zif268 …, UniProt P08046 333-418, E352N;T354R;R355A;R377D;D379S;H380N;T382R;T383S;D407A;E408N;R409L;K410V))
[6] = molecular target: RA three-finger array, finger 2 HSSNLTH (synthetic construct (mouse Zif268 …, UniProt P08046 333-418, E352N;T354R;R355A;R377H;D379S;H380N;T383H;D407A;E408N;R409L;K410V))

With GAGCAGAAG the binding signal [1] was 0.098 mean GFP / mean GFP of Zif268 on its consensus site and the binding signal [2] was 0.267 ± 0.016 mean GFP / mean GFP of Zif268 on its consensus site.

GAGGAGAAG was tested, and the binding signal [1] was 0.873 ± 0.063 mean GFP / mean GFP of Zif268 on its consensus site and the binding signal [3] was 0.986 ± 0.121 mean GFP / mean GFP of Zif268 on its consensus site.

For GAGCAAAAG, the binding signal [4] was 0.251 ± 0.044 mean GFP / mean GFP of Zif268 on its consensus site.

With GAGCACAAG the binding signal [5] was 0.498 ± 0.055 mean GFP / mean GFP of Zif268 on its consensus site and the binding signal [6] was 0.472 ± 0.086 mean GFP / mean GFP of Zif268 on its consensus site.
